# Several values for one entry are separate records, joined by “and”; a condition that tells them apart may be missing. Equal entries are not always repeated. The whole screen tested about 5,500 compounds, of which about 2,000 (36%) were called active. Inconclusive results (about 18%) are left out. The list shows a part of the results. Unmarked numbers belong to inactive results. Cut-off read from the data, not from the text of the source: active = normalized growth mostly below about 0.91 (no sharp cut-off); inconclusive = no clear call, values can overlap the other calls; inactive = mostly above about 0.92.
# Experiment: chemical genetic growth profiling, strain panel (AID 1159580);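 note: tested at 20 µM; growth read once vehicle control cultures reached saturation at 30 °C; 1 = growth at the plate median or of vehicle wells; lower values mean less growth of the strain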
# Settings: S. cerevisiae deletion strains, growth OD
structure (smiles),measurement,setting,value
CCN(CC)C(=S)SSC(=S)N(CC)CC,normalized growth,"locus YAL013W, strain DEP1, active compounds read low",0.0629 (active) and 0.897 (active)
same,normalized growth,"locus YAL021C, strain ccr4, active compounds read low",0.0672 (active)
same,normalized growth,"locus YAL026C, strain drs2, active compounds read low",0.0682 (active)
same,normalized growth,"locus YAL030W, strain snc1, active compounds read low",0.0564 (active)
same,normalized growth,"locus YAL040C, strain CLN3, active compounds read low",0.308 (active)
same,normalized growth,"locus YBL061C, strain skt5, active compounds read low",0.062 (active)
same,normalized growth,"locus YBR009C, strain hhf1, active compounds read low",0.0652 (active)
same,normalized growth,"locus YBR021W, strain FUR4, active compounds read low",0.0934 (active)
same,normalized growth,"locus YBR023C, strain chs3, active compounds read low",0.0638 (active)
same,normalized growth,"locus YBR171W, strain sec66, active compounds read low",0.0771 (active)
same,normalized growth,"locus YBR229C, strain ROT2, active compounds read low",0.426 (active)
same,normalized growth,"locus YBR231C, strain swc5, active compounds read low",0.0656 (active)
same,normalized growth,"locus YBR279W, strain paf1, active compounds read low",0.063 (active)
same,normalized growth,"locus YCL011C, strain gbp2, active compounds read low",0.0576 (active)
same,normalized growth,"locus YCL016C, strain dcc1, active compounds read low",0.065 (active)
same,normalized growth,"locus YCL029C, strain bik1, active compounds read low",0.135 (active)
same,normalized growth,"locus YCL061C, strain MRC1 (second series), active compounds read low",0.936 (active)
same,normalized growth,"locus YCL061C, strain MRC1, active compounds read low",0.0667 (active)
same,normalized growth,"locus YCL069W, strain vba3, active compounds read low",0.0629 (active)
same,normalized growth,"locus YCR088W, strain abp1, active compounds read low",0.062 (active)
same,normalized growth,"locus YDL005C, strain med2, active compounds read low",0.0753 (active)
same,normalized growth,"locus YDL035C, strain GPR1, active compounds read low",0.0484 (active)
same,normalized growth,"locus YDL040C, strain nat1, active compounds read low",0.0568 (active)
same,normalized growth,"locus YDL074C, strain BRE1, active compounds read low",0.0817 (active)
same,normalized growth,"locus YDL101C, strain DUN1, active compounds read low",0.068 (active)
same,normalized growth,"locus YDL134C, strain PPH21, active compounds read low",0.0516 (active)
same,normalized growth,"locus YDL185W, strain tfp1, active compounds read low",0.788 (active)
same,normalized growth,"locus YDL192W, strain arf1, active compounds read low",0.0621 (active)
same,normalized growth,"locus YDR001C, strain nth1, active compounds read low",0.0666 (active)
same,normalized growth,"locus YDR069C, strain doa4, active compounds read low",0.0647 (active)
same,normalized growth,"locus YDR101C, strain arx1, active compounds read low",0.101 (active)
same,normalized growth,"locus YDR137W, strain rgp1, active compounds read low",0.0968 (active)
same,normalized growth,"locus YDR150W, strain NUM1, active compounds read low",0.0605 (active)
same,normalized growth,"locus YDR159W, strain sac3, active compounds read low",0.0932 (active)
same,normalized growth,"locus YDR162C, strain NBP2, active compounds read low",0.0518 (active)
same,normalized growth,"locus YDR195W, strain ref2",0.121 (active)
same,normalized growth,"locus YDR297W, strain sur2, active compounds read low",0.0658 (active)
same,normalized growth,"locus YDR318W, strain mcm21, active compounds read low",0.0632 (active)
same,normalized growth,"locus YDR334W, strain swr1, active compounds read low",0.066 (active)
same,normalized growth,"locus YDR335W, strain msn5, active compounds read low",0.0613 (active)
same,normalized growth,"locus YDR363W, strain ESC2, active compounds read low",0.997
same,normalized growth,"locus YDR388W, active compounds read low",0.0574 (active)
same,normalized growth,"locus YDR392W, strain spt3, active compounds read low",0.103 (active)
same,normalized growth,"locus YDR502C, strain sam2, active compounds read low",0.0592 (active)
same,normalized growth,"locus YEL003W, strain gim4, active compounds read low",0.0548 (active)
same,normalized growth,"locus YEL037C, strain rad23, active compounds read low",0.0581 (active)
same,normalized growth,"locus YEL061C, strain CIN8 (second series), active compounds read low",0.0638 (active)
same,normalized growth,"locus YEL061C, strain CIN8, active compounds read low",0.0531 (active)
same,normalized growth,"locus YER015W, strain faa2, active compounds read low",0.0589 (active)
same,normalized growth,"locus YER016W, strain bim1, active compounds read low",0.0621 (active)
same,normalized growth,"locus YER110C, active compounds read low",0.0748 (active)
same,normalized growth,"locus YER111C, strain swi4, active compounds read low",0.0842 (active)
same,normalized growth,"locus YER155C, strain BEM2 (second series), active compounds read low",0.092 (active)
same,normalized growth,"locus YER155C, strain BEM2, active compounds read low",0.0787 (active)
same,normalized growth,"locus YER167W, strain BCK2, active compounds read low",0.0526 (active)
same,normalized growth,"locus YFR010W, strain ubp6, active compounds read low",0.0704 (active)
same,normalized growth,"locus YGL078C, strain dbp3, active compounds read low",0.0558 (active)
same,normalized growth,"locus YGL086W, strain mad1, active compounds read low",0.0539 (active)
same,normalized growth,"locus YGL167C, strain pmr1, active compounds read low",0.0736 (active)
same,normalized growth,"locus YGL173C, strain kem1, active compounds read low",0.0686 (active)
same,normalized growth,"locus YGL227W, strain vid30, active compounds read low",0.0649 (active)
same,normalized growth,"locus YGL240W, strain doc1, active compounds read low",0.0818 (active)
same,normalized growth,"locus YGL248W, strain PDE1, active compounds read low",0.0479 (active)
same,normalized growth,"locus YGL253W, strain hxk2, active compounds read low",0.0556 (active)
same,normalized growth,"locus YGR078C, strain PAC10, active compounds read low",0.0528 (active)
same,normalized growth,"locus YGR135W, strain pre9, active compounds read low",0.0614 (active)
same,normalized growth,"locus YGR229C, strain SMI1, active compounds read low",0.0585 (active) and 0.186 (active)
same,normalized growth,"locus YGR252W, strain gcn5, active compounds read low",0.111 (active)
same,normalized growth,"locus YHR013C, strain ard1, active compounds read low",0.114 (active)
same,normalized growth,"locus YHR027C, strain rpn1, active compounds read low",0.0617 (active)
same,normalized growth,"locus YHR030C, strain SLT2, active compounds read low",0.0521 (active) and 0.114 (active)
same,normalized growth,"locus YHR079C, strain IRE1 (second series), active compounds read low",0.0828 (active)
same,normalized growth,"locus YHR079C, strain IRE1, active compounds read low",0.111 (active)
same,normalized growth,"locus YHR094C, strain hxt1, active compounds read low",0.0606 (active)
same,normalized growth,"locus YHR129C, strain ARP1, active compounds read low",0.0581 (active)
same,normalized growth,"locus YHR142W, strain chs7, active compounds read low",0.0762 (active)
same,normalized growth,"locus YHR200W, strain rpn10, active compounds read low",0.0631 (active)
same,normalized growth,"locus YIL066C, strain RNR3, active compounds read low",0.0508 (active)
same,normalized growth,"locus YIL073C, strain SPO22, active compounds read low",0.104 (active)
same,normalized growth,"locus YIL125W, strain kgd1, active compounds read low",0.0593 (active)
same,normalized growth,"locus YIR030C, strain dcg1, active compounds read low",0.0587 (active)
same,normalized growth,"locus YJL092W, strain hpr5, active compounds read low",0.0611 (active)
same,normalized growth,"locus YJL095W, strain BCK1 (second series), active compounds read low",0.0583 (active)
same,normalized growth,"locus YJL095W, strain BCK1, active compounds read low",0.0582 (active) and 0.114 (active)
same,normalized growth,"locus YJL115W, strain asf1, active compounds read low",0.0765 (active)
same,normalized growth,"locus YJL129C, strain trk1, active compounds read low",0.0869 (active)
same,normalized growth,"locus YJL134W, strain LCB3, active compounds read low",0.0503 (active)
same,normalized growth,"locus YJL154C, strain vps35, active compounds read low",0.0608 (active)
same,normalized growth,"locus YJL164C, strain tpk1, active compounds read low",0.0649 (active)
same,normalized growth,"locus YJL166W, strain qcr8, active compounds read low",0.0615 (active)
same,normalized growth,"locus YJL168C, strain set2, active compounds read low",0.0602 (active)
same,normalized growth,"locus YJL187C, strain SWE1 (second series), active compounds read low",0.102 (active)
same,normalized growth,"locus YJL187C, strain SWE1, active compounds read low",0.0577 (active)
same,normalized growth,"locus YJR043C, strain POL32, active compounds read low",0.0598 (active)
same,normalized growth,"locus YJR066W, strain TOR1, active compounds read low",0.00329 (active)

# Source: PubChem BioAssay AID1159580 (chemical genetic matrix, 2015)
